Pf growth 48h = Primary qHTS for delayed death inhibitors of the malarial parasite plastid, 48 hour incubation | AID 504832, 2011 | P. falciparum luciferase growth in erythrocytes, 48 h | Potency, µM (highest dose often 28.7 µM), for the others: top-dose activity change, negative = inhibition, hits mostly inhibitors | 310,000 tested, 5.9% active; further: on the % scale 0 is the no-effect control and ±100 the full control effect
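Erythrocytes infected with P. falciparum carrying an integrated firefly luciferase reporter (2% hematocrit, 0.1% parasitemia final) were exposed to compounds in RPMI 1640 with 0.5% Albumax at 37 C, 5% CO2. Growth inhibition was scored as reduced luminescence.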
AmpC inh detg = qHTS Inhibitors of AmpC Beta-Lactamase (assay with detergent); AmpC hydrolysis of nitrocefin, absorbance 480 nm, 0.01% Triton; Potency, µM (highest dose often 114 µM), for the others: at the highest dose activity change, negative = inhibition, most hits filed as inhibitors; 370,000 tested, 0.041% active; AID 485294, 2010;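 further: 0% = no-compound wells and -100% = no-enzyme wells; nearly all actives have a fitted effect of over 25% in size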
Target sequence (P00811 whole entry, looked up): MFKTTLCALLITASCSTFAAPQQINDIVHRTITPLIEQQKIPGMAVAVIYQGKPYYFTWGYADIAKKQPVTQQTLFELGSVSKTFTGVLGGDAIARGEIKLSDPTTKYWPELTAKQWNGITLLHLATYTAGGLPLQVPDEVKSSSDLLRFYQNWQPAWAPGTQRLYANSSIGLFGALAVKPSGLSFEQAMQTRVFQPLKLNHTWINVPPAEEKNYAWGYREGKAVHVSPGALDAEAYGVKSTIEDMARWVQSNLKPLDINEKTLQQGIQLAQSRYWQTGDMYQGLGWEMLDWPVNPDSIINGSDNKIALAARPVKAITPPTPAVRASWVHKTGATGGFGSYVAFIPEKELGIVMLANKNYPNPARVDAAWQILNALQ
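20 mM phosphate pH 7.0 + 0.01% (detergent screen) or 0.0001% Triton X-100; 5.3 nM AmpC reagent; cpd preinc 15 min RT; nitrocefin (800 uM stock) to start; A480 q20 s × 4 min; Activity was normalised to no-enzyme and no-compound control wells.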
Pf growth 96h = Primary qHTS for delayed death inhibitors of the malarial parasite plastid, 96 hour incubation; P. falciparum luciferase reporter growth, 96 h; Potency, µM (highest dose often 28.7 µM), without a hit: at the top dose activity change, negative = inhibition, actives largely listed as inhibitors; 320,000 tested, 6.9% active; AID 504834, 2011; further: on the % scale 0 is the no-effect control and ±100 the full control effect
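Two parasite generations (96 h, 37 C, 5% CO2) of compound exposure in infected erythrocytes (0.05% parasitemia, 2% hematocrit). Luciferase-reporter P. falciparum; decreased luminescence indicates inhibited growth, aimed at apicoplast-acting delayed death.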
SARS PLP yeast = qHTS of Yeast-based Assay for SARS-CoV PLP; Potency, µM (highest dose often 32.9 µM), for inactives: top-dose activity, positive = growth rescue, hits mostly activators; 330,000 tested, 0.19% active; S. cerevisiae expressing SARS-CoV PLpro, growth rescue; calls by dose curve; further: 0% is about no effect; nearly all actives have a fitted effect of over 55% in size
Sm TGR inh = qHTS Assay for the Inhibitors of Schistosoma Mansoni Peroxiredoxins; Potency, µM (series often up to 114 µM), without a hit: top-dose activity change, negative = inhibition, usual class: inhibitors; Schistosoma mansoni thioredoxin glutathione reductase (TGR), Q962Y6; AID 485364, 2010; purified TGR, DTNB reduction, TNB absorbance 405 nm; 360,000 tested, 3% active; further: on the % scale 0 is the no-effect control and ±100 the full control effect; nearly all actives have a fitted effect of over 60% in size
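First, TGR (20 nM dispensed) and NADPH were mixed with compound. Second, a 15 min room-temperature incubation followed. Third, further NADPH and then DTNB were added to start the reaction. Finally, TNB absorbance was monitored kinetically.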
AmpC inh no detg = qHTS Inhibitors of AmpC Beta-Lactamase (assay without detergent); P00811; Potency, µM (doses to about 57.1 µM), for inactives: at the highest dose activity change, negative = inhibition, usual class: inhibitors; 330,000 tested, 0.52% active; AmpC nitrocefin hydrolysis, absorbance 480 nm, 0.0001% Triton;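 further: plate controls were no compound for no effect and no enzyme for full effect; nearly all actives have a fitted effect of over 20% in size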
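20 mM phosphate pH 7.0 + 0.01% (detergent screen) or 0.0001% Triton X-100; 5.3 nM AmpC reagent; cpd preinc 15 min RT; nitrocefin (800 uM stock) to start; A480 q20 s × 4 min; Activity was normalised to no-enzyme and no-compound control wells.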
* marks the source's active call; other numbers are inactive results; ? = inconclusive; . = not tested or not shown; [ ] = another dose, or the depositor's remark. The list is not random: actives were taken first. Their share in the collection is about 12%. Unless noted, the call rests on the fitted dose curve; in most records, active means well fitted curve in the direction sought with a large enough effect; inconclusive means small, poorly fitted or top-dose-only effect, or another doubt; inactive means no such curve, though single readings can be large; an effect the other way counts as inactive or inconclusive. Potency means the concentration at half of the fitted maximal effect.

SMILES	Pf growth 48h	AmpC inh detg	Pf growth 96h	SARS PLP yeast	Sm TGR inh	AmpC inh no detg
Cc1ccc(C(c2c(O)cc(C)n(Cc3ccco3)c2=O)N2CCC(C)CC2)cc1 (configuration not stated)	.	20.1%	.	.	10µM*	.
Cc1noc(C)c1C(=O)Nc1cccc(S(=O)(=O)N2CCCCC2)c1	-14.8%	-7.4%	8.28µM*	-0.6%	-5.3%	-15.6%
N#C/C(=C\c1c(Cl)cccc1Cl)c1nc2ccccc2[nH]1	8.28µM*	-4.5%	8.28µM*	-7.2%	-4.8%	11.2µM*
CCOc1ccc(NC(=O)c2c(NCc3cc(OC)c(OC)cc3OC)sc3c2CCCC3)cc1	.	-6.9%	.	.	-27.1%	.
O=C(Nc1ccccc1)N1CCN(C(=O)c2nsc3ccccc23)CC1	.	-5.8%	.	.	-10.5%	.
CCCCNC(=O)CSc1nc2ccsc2c(=O)n1C1CCN(C(=O)OCC)CC1	?	-11.9%	2.08µM*	-1.7%	5.1%	65.5%
CC(C)N1CSC(=S)N(Cc2ccccc2)C1	9.9%	-11.7%	4.5%	1.9%	28.2µM*	61.5%
CCC(=O)Nc1cccc(C2=NOC3(C2)C[C@H](C(N)=O)N(C(=O)CC#N)C3)c1 (some centres not stated)	57.3%	-2.4%	62.9%	-0.8%	1.9%	1.3%
O=C(Nc1ccc(S(=O)(=O)N2CCOCC2)cc1)c1ccccc1Br	-14.0%	-11.3%	?	1.7%	-28.2%	-39.3%
CCCOc1ccc(-c2nonc2NC(=O)c2oc3ccc(Cl)cc3c2C)cc1OCCC	.	-2.3%	.	.	0.3%	.
Oc1ccc(-[n+]2c(-c3ccccc3)cc(-c3ccccc3)cc2-c2ccccc2)cc1	0.37µM*	?	0.131µM*	-0.5%	-1.7%	31.9%
Cc1ccc(N2CCN(C(=O)c3ccccc3F)CC2)c(C)c1	-15.3%	?	3.29µM*	-21.6%	8.1%	52.1%
COc1cccc(CNC(=O)C(=O)NCCC2CCCCN2S(=O)(=O)c2cccs2)c1 (configuration not stated)	?	?	?	-3.1%	1.0%	-3.3%
COC(=O)c1ccc(CNC(=O)CCNC(=O)c2ccco2)cc1	27.8%	1.7%	8.9%	6.5%	0.4%	-15.2%
Cc1cccc(C)c1NC(=O)Cn1nnc(C(=O)Nc2ccc(F)cc2F)c1N	39.4%	2.5%	36.1%	1.5%	6.3%	-22.0%
CC(C)c1ccc(CN2CCN(C(=O)CCl)CC2)cc1	?	-7.9%	?	0.8%	?	-7.7%
O=C(Cc1csc(-c2ccc(F)cc2)n1)Nc1cccc(S(=O)(=O)NC2=NCCC2)c1	-28.7%	-0.4%	6.57µM*	5.7%	-14.8%	-10.1%
O=C(Oc1cccc(C(=S)N2CCCCC2)c1)c1ccccc1	24.5%	8.9%	7.38µM*	1.4%	-0.9%	-25.2%
CCc1nonc1NC(=O)COc1ccc(Cl)c(C)c1	?	-0.5%	4.15µM*	-1.0%	2.5%	-22.1%
CN(C)S(=O)(=O)c1cccc(NC(=O)CN2C(=O)NC3(CCc4ccccc4C3)C2=O)c1 (configuration not stated)	-19.7%	-6.5%	-0.7%	10.2%	-2.1%	-13.4%
CCCN(CC(=O)Nc1cccc(Br)c1)CC(=O)Nc1ccc(F)c(F)c1F	?	-1.4%	3.7µM*	-21.8%	-0.3%	-5.4%
COc1ccc(C(=O)NC(=S)NNC(=O)[C@H]2C[C@@H]2c2ccccc2)cc1OC	?	-0.3%	1.47µM*	-0.2%	-9.3%	-24.8%
CCC(C)NC(=O)CSC1=Nc2ccccc2C2=NC(CC(=O)NCc3ccc(F)cc3)C(=O)N12 (configuration not stated)	13.1µM*	-3.9%	?	3.1%	0.5%	-0.5%
CCN1CCN(S(=O)(=O)c2ccc(Cl)c(C(=O)Nc3cc(Cl)ccc3N3CCOCC3)c2)CC1	?	-3.4%	13.1µM*	-4.6%	-28.1%	212.9%
C/C(=C\C(=S)Nc1ccccc1)Nc1ccc2ccccc2c1	9.28µM*	?	?	-89.1%	-15.5%	-13.7%
SMILES	Pf growth 48h	AmpC inh detg	Pf growth 96h	SARS PLP yeast	Sm TGR inh	AmpC inh no detg
Cc1ccc(Cn2ccnc2SCC(=O)Nc2ccc3c(c2)OCCO3)cc1	.	5.3%	.	.	5.5%	.
CCN(CC)c1ccc(/C=C(/C#N)C(=O)NCc2ccccc2)o1	56.6%	4.2%	?	13.5%	35.5µM*	-44.6%
COc1ccc(Nc2nc3ccccc3nc2NS(=O)(=O)c2ccc(Cl)cc2)cc1OC	.	-2.4%	.	.	-23.4%	.
CC(C)(C)c1ccc(C(=O)N2CCCC2c2cccs2)cc1 (configuration not stated)	14.7µM*	-5.5%	?	-3.2%	10.2%	10.9%
Cc1ccc(NC(=O)N2CCc3ccccc3C2)c(C)c1	-6.0%	?	-18.0%	9.2%	-24.4%	-19.7%
CC(C)Nc1nc(NC(C)(C)C)nc(Oc2ccc(=O)n(-c3ccccc3)n2)n1	?	?	.	0.1%	10.3%	27.6%
COc1ccc(NS(=O)(=O)c2cc(NC(=O)c3ccco3)ccc2N2CCCCC2)cc1	?	-6.5%	9.28µM*	16.3%	-0.1%	-10.6%
O=C(CCCN1C(=O)/C(=C/c2cccs2)SC1=S)NNC(=O)c1ccccc1O	8.8%	-1.1%	3.29µM*	?	-15.2%	-14.9%
CCC(=O)NC(Nc1sc2c(c1C(=O)OC)CCC2)C(Cl)(Cl)Cl (configuration not stated)	?	?	?	-30.1%	-22.0%	3.7%
Cc1cc(C)c(S(=O)(=O)Nc2ccc(O)cc2)cc1C	-20.6%	-2.0%	11.3%	-12.5%	-29.4%	-32.6%
COc1cccc(CNc2ccc(F)c([N+](=O)[O-])c2)c1O	8.7%	-8.8%	20.0%	-1.7%	1.7%	-15.3%
Nc1ccc(SCc2cccnc2)cc1	44.6%	-5.1%	40.4%	0.0%	-5.3%	-5.2%
CC(C)(C)c1ccc(Cn2c(=N)n(CC(O)c3ccco3)c3ccccc32)cc1 (configuration not stated)	2.33µM*	5.0%	11.7µM*	0.4%	.	34.0%
Cc1cc(NC(=O)CCOc2ccc(F)cc2)no1	65.3%	5.6%	4.0%	-0.8%	0.708µM*	-34.0%
CCCCN(C(=O)CCSc1ccc(F)cc1)c1c(N)n(Cc2ccccc2)c(=O)[nH]c1=O	11.7µM*	-1.9%	11.7µM*	2.3%	-6.3%	?

Screening data from PubChem BioAssay.
